Several values for one entry are separate records, joined by “and”; a condition that tells them apart may be missing. Equal entries are not always repeated. Records with an inconclusive call do not appear. Activity calls are given as the source filed them. Rule for the calls: active = hit-call score of the fitted dose curve at least 0.9, where 1 is the maximum; inconclusive = response in the unintended direction; inactive = score below 0.9.
Experiments:
[1] = target: human AKT serine/threonine Kinase 1 (AKT1), AKT1 (gene 207) (UniProt P31749); assay: NVS_ENZ_hAKT1: NovaScreen (NVS) Enzymatic Assay for human AKT serine/threonine Kinase 1 (AKT1) (AID 2283138)
Method in brief: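 Screening first at 25 uM (duplicate), with threshold-passing chemicals re-tested in concentration series to a 50 uM maximum. Kinase activity read by fluorescence with mobility-shift separation of substrate and product, 1 h after dosing, DMSO baseline.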

[2] = target: rat CYP2D2, Cyp2d26 (gene 25053) (UniProt P10634); assay: NVS_ADME_rCYP2D2: NovaScreen (NVS) CYP450-related Enzyme Activity (ADME) Assay for rat CYP2D2 (AID 2283124)
Method in brief: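 Single-concentration duplicate testing at 10 uM, followed by concentration-response (top 20 uM) for chemicals passing threshold. Enzyme activity of the recombinant rat isoform measured by fluorescence after 0.75 h, acetonitrile as baseline.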

rat CYP3A1, gene 25642 = assay: NVS_ADME_rCYP3A1: NovaScreen (NVS) CYP450-related Enzyme Activity (ADME) Assay for rat CYP3A1 (AID 2283126)
Method in brief: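 Compounds went first at 10 uM duplicate, then to series with 20 uM maximum. Fluorescence from substrate turnover by the recombinant enzyme was measured 0.5 h post-dosing, inhibition scored against acetonitrile vehicle.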

[3] = target: rat CYP3A2, Cyp3a2 (gene 266682) (UniProt P05183); assay: NVS_ADME_rCYP3A2: NovaScreen (NVS) CYP450-related Enzyme Activity (ADME) Assay for rat CYP3A2 (AID 2283128)
Method in brief: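 Fluorescence readout of extracted rat CYP3A2 activity 0.5 h post-dose, acetonitrile as negative control. Single-point testing in duplicate at 10 uM, followed by concentration series to a 20 uM maximum for actives.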

[4] = target: human Caspase 5 (CASP5), CASP5 (gene 838) (UniProt P51878); assay: NVS_ENZ_hCASP5: NovaScreen (NVS) Enzymatic Assay for human Caspase 5 (CASP5) (AID 2283137)
Method: NVS_ENZ_hCASP5 is a biochemical, single-readout assay that uses extracted gene-proteins from E. coli in a cell-free assay. Measurements were taken 2 hours after chemical dosing in a 96-well plate.NVS_ENZ_hCASP5 is one of one assay component(s) measured or calculated from the NVS_ENZ_hCASP5 assay. It is designed to make measurements of enzyme activity, a form of enzyme reporter, as detected with fluorescence intensity signals by Fluorescence technology.Data from the assay component NVS_ENZ_hCASP5 was analyzed into 1 assay endpoint. This assay endpoint, NVS_ENZ_hCASP5, was analyzed in the positive analysis fitting direction relative to DMSO as the negative control and baseline of activity. Using a type of enzyme reporter, loss-of-signal activity can be used to understand changes in the enzymatic activity as they relate to the gene CASP5. Furthermore, this assay endpoint can be referred to as a primary readout, because this assay has produced multiple assay endpoints where this one serves a enzymatic activity function. To generalize the intended target to other relatable targets, this assay endpoint is annotated to the protease intended target family, where the subfamily is cysteine protease.
(§1) Binding assays used specific radioligands (tritiated, iodinated) with non-radioactive competitive displacement ligands in agonist or antagonist protocols (as indicated) and various reference compounds and inhibitors to titrate specific binding to receptors and transporters. Most enzyme assays (CYPs, kinases, phosphatases, proteases, HDACs) used recombinant protein and specific substrates (fluorescence mostly, some colorimetric and radioactive) and inhibitors, followed by a biochemical separation of substrate and product. All assays for the biochemical HTS were initially run in duplicate at a single concentration (10 uM for CYP450 assays and 25 uM for all others). Assay-chemical combinations meeting a pre-defined threshold (e.g., 30% inhibition and other criteria defined below) were then run in singleton concentration-response format with maximum concentration of 20 uM for CYPs and 50 uM for all others. Each assay was run with positive and negative controls, and concurrent controls on every plate. The follow-up (secondary) screen tested active chemical-pairs in concentration series, as well as a few additional assays not tested in the primary screen, some selected negative inactives, and several cases re-run in the concentration series for confirmatory purposes.

[5] = target: human AKT serine/threonine Kinase 2 (AKT2), AKT2 (gene 208) (UniProt P31751); assay: NVS_ENZ_hAKT2: NovaScreen (NVS) Enzymatic Assay for human AKT serine/threonine Kinase 2 (AKT2) (AID 2283141)
Method in brief: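 Cell-free fluorescence/electrophoretic mobility shift readout of recombinant human AKT2 activity, 1 h after chemical dosing. Duplicate primary screen at 25 uM, then singleton concentration-response up to 50 uM; loss of signal versus DMSO baseline.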

Caspase-3 (Homo sapiens) = Caspase-3 (Homo sapiens) (UniProt P42574); assay: NVS_ENZ_hCASP3: NovaScreen (NVS) Enzymatic Assay for human Caspase 3 (CASP3) (AID 2283139)
Method in brief: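 Single-concentration screening at 25 uM in duplicate, with concentration-response follow-up to a 50 uM maximum for chemicals passing the threshold. Caspase-3 (human, E. coli-expressed) activity was read as substrate fluorescence after 1 h, with loss of signal relative to DMSO.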

[6] = target: rat CYP2C13, Cyp2c13 (gene 171521) (UniProt P20814); assay: NVS_ADME_rCYP2C13: NovaScreen (NVS) CYP450-related Enzyme Activity (ADME) Assay for rat CYP2C13 (AID 2283121)
Method: NVS_ADME_rCYP2C13 is a biochemical, single-readout assay that uses extracted gene-proteins in a cell-free assay. Measurements were taken 0.75 hour after chemical dosing in a 96-well plate.NVS_ADME_rCYP2C13 is one of one assay component(s) measured or calculated from the NVS_ADME_rCYP2C13 assay. It is designed to make measurements of enzyme activity, a form of enzyme reporter, as detected with fluorescence intensity signals by Fluorescence technology.Data from the assay component NVS_ADME_rCYP2C13 was analyzed into 1 assay endpoint. This assay endpoint, NVS_ADME_rCYP2C13, was analyzed in the positive analysis fitting direction relative to Acetonitrile as the negative control and baseline of activity. Using a type of enzyme reporter, loss-of-signal activity can be used to understand changes in the enzymatic activity as they relate to the gene Cyp2c13. Furthermore, this assay endpoint can be referred to as a primary readout, because this assay has produced multiple assay endpoints where this one serves a enzymatic activity function. To generalize the intended target to other relatable targets, this assay endpoint is annotated to the cyp intended target family, where the subfamily is xenobiotic metabolism.
as §1, with “Assay-chemical combinations meeting a pre-defined threshold (e.g., 30% inhibition and other criteria defined below) were then run in singleton concentration-response format with maximum concentration of 20 uM for CYPs and 50 uM for all others.” left out

[7] = target: human Beta-secretase (BACE), BACE1 (gene 23621) (UniProt P56817); assay: NVS_ENZ_hBACE: NovaScreen (NVS) Enzymatic Assay for human Beta-secretase (BACE) (AID 2283140);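 note: hits are inhibitors that reduce fluorescent substrate signal versus DMSO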
Method in brief: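 Enzyme from SF9 cells was incubated 1 hour with compound and fluorogenic substrate, activity read by fluorescence. Single-concentration duplicates at 25 uM preceded concentration-response follow-up; fitting relative to DMSO baseline.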

[8] = target: human Acid Phosphatase 1 (ACP1), ACP1 (gene 52) (UniProt P24666); assay: NVS_ENZ_hACP1: NovaScreen (NVS) Enzymatic Assay for human Acid Phosphatase 1 (ACP1) (AID 2283136)
Method in brief: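 Cell-free fluorescence read-out of phosphatase activity, substrate and product separated by mobility shift, taken 1.5 h after compound addition; protein produced in Sf9. Single 25 uM duplicate screen, followed by concentration series for actives, scored as signal loss relative to DMSO.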

Caspase-3 (Homo sapiens), sequence (P42574 whole entry, looked up): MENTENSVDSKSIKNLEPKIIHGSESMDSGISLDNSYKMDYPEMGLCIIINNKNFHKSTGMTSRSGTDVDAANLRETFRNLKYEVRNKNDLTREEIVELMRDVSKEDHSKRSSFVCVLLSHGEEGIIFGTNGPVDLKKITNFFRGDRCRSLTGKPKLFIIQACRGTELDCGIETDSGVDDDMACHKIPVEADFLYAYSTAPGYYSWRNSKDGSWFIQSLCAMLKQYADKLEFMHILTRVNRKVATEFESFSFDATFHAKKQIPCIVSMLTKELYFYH
rat CYP2C13, Cyp2c13 (gene 171521), sequence (P20814 whole entry, looked up): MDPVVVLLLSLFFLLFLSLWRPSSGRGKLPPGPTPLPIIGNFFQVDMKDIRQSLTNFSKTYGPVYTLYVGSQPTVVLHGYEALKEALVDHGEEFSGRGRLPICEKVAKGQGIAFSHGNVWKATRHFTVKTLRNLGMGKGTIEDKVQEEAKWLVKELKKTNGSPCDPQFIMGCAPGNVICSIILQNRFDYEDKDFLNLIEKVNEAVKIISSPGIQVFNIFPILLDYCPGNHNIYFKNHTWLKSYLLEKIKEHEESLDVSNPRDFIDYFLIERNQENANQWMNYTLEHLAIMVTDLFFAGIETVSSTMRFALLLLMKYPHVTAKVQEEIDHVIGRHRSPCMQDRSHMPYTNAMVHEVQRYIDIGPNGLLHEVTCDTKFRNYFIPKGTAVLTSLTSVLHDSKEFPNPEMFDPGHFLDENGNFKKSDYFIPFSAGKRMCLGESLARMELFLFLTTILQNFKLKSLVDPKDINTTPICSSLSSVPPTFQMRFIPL
human AKT serine/threonine Kinase 2 (AKT2), AKT2 (gene 208), sequence (P31751 whole entry, looked up): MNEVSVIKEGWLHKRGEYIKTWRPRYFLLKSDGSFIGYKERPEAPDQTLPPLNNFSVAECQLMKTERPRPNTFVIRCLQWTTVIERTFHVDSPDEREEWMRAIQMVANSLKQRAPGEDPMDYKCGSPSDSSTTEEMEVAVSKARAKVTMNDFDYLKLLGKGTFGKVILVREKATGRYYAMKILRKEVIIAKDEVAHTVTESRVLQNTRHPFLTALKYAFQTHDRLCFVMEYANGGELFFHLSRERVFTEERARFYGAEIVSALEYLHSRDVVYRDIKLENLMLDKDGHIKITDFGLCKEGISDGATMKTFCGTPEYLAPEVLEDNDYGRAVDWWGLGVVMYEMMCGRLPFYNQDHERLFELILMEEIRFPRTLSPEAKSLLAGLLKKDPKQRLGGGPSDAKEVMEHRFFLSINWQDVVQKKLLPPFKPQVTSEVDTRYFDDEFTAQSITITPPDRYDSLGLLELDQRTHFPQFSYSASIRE
rat CYP3A2, Cyp3a2 (gene 266682), sequence (P05183 whole entry, looked up): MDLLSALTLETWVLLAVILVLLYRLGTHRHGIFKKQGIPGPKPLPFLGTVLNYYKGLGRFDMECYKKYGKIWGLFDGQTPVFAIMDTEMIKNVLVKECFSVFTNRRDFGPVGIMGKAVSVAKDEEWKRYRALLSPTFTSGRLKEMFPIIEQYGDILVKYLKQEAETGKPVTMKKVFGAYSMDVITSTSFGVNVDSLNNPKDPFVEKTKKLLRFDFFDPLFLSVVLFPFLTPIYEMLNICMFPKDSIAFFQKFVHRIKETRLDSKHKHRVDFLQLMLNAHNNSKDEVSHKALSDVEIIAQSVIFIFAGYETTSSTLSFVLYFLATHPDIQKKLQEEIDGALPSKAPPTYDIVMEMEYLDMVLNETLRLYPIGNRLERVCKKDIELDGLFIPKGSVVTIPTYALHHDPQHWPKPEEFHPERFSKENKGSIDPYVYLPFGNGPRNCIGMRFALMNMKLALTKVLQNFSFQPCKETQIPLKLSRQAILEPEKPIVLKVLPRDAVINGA
rat CYP2D2, Cyp2d26 (gene 25053), sequence (P10634 whole entry, looked up, canonical isoform): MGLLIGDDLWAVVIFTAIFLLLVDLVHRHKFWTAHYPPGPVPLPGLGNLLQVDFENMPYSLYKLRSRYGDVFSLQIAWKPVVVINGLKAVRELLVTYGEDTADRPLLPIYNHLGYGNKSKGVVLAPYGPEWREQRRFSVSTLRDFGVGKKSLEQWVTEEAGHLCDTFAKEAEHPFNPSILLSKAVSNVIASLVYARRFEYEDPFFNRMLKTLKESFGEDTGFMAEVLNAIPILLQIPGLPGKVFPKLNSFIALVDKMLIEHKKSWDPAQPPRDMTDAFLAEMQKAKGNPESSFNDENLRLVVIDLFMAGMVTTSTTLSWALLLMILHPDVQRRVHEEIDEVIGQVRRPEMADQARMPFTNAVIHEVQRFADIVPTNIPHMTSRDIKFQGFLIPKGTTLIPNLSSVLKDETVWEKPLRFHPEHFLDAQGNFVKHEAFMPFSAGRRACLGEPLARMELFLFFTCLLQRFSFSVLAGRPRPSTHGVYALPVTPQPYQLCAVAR
human Caspase 5 (CASP5), CASP5 (gene 838), sequence (P51878 whole entry, looked up): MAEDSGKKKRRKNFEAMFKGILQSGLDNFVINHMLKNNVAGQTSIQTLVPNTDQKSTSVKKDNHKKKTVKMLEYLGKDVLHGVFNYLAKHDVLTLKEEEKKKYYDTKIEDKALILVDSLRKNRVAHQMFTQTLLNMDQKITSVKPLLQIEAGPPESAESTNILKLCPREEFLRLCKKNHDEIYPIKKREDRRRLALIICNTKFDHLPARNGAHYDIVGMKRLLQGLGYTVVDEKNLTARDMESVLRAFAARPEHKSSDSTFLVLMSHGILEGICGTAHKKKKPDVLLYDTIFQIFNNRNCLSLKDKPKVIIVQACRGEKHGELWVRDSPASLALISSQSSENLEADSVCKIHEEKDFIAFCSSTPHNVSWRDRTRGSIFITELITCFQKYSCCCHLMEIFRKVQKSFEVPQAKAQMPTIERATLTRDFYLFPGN
human Acid Phosphatase 1 (ACP1), ACP1 (gene 52), sequence (P24666 whole entry, looked up): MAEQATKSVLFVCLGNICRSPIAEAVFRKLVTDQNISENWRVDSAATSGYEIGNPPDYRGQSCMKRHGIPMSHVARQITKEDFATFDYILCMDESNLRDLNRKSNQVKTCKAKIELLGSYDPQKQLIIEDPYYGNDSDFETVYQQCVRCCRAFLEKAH
human AKT serine/threonine Kinase 1 (AKT1), AKT1 (gene 207), sequence (P31749 whole entry, looked up): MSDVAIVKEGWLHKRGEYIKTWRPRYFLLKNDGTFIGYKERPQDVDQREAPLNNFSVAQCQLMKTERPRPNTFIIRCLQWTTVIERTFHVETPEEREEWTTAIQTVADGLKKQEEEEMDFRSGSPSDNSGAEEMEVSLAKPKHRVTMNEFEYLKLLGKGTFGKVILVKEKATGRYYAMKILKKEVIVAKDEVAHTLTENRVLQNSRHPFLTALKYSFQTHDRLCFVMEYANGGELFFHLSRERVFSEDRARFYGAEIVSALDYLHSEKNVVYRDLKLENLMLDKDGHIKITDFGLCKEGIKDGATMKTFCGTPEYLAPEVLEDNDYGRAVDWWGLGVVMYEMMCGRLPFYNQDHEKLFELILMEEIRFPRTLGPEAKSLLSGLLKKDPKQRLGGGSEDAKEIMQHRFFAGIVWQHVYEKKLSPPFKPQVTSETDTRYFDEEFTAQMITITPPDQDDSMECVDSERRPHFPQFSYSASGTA
human Beta-secretase (BACE), BACE1 (gene 23621), sequence (P56817 whole entry, looked up): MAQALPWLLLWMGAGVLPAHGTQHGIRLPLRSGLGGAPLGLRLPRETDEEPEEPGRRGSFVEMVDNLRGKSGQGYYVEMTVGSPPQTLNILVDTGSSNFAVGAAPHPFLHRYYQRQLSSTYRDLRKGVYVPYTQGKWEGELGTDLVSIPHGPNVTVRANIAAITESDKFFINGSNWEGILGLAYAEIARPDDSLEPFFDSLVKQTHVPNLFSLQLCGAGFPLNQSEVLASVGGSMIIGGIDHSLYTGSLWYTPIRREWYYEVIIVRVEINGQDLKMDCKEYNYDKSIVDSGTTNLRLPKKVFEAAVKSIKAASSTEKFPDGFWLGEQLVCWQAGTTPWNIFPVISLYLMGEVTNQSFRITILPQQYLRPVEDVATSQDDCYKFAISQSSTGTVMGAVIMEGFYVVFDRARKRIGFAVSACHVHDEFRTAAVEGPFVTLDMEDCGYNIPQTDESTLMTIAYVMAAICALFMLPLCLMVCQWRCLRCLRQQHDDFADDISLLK

## COc1nc(C)nc(NC(=O)NS(=O)(=O)c2ccccc2OCCCl)n1
[1]
  outcome: inactive

## C=CCOC(Cn1ccnc1)c1ccc(Cl)cc1Cl (stereo unspecified)
[2]
  AC50: 125 nM (active)
Rat CYP3A1, gene 25642
  AC50: 0.729 µM (active)
[3]
  AC50: 0.874 µM (active)

## N#CSCSc1nc2ccccc2s1
Rat CYP3A1, gene 25642
  AC50: 10.1 µM (active)
[3]
  AC50: 7.06 µM (active)

## CCC(O)=C1C(=O)CC(C(=O)O)CC1=O (stereo unspecified)
[4]
  outcome: inactive
[5]
  outcome: inactive

## O=C(Nc1ccc([N+](=O)[O-])cc1Cl)c1cc(Cl)ccc1O
[1]
  outcome: inactive
Caspase-3 (Homo sapiens)
  outcome: inactive
[5]
  outcome: inactive

## Oc1ccc(C(c2ccc(O)cc2)C(Cl)(Cl)Cl)cc1
[6]
  AC50: 883 nM (active)
[2]
  AC50: 2740 nM (active)
Rat CYP3A1, gene 25642
  AC50: 2.7 µM (active)
[3]
  AC50: 2.7 µM (active)
[4]
  AC50: 10.1 µM (active)
[7]
  AC50: 4.96 µM (active)

## CN(C)C(=O)Nc1ccc(Cl)c(Cl)c1
Rat CYP3A1, gene 25642
  AC50: 5.82 µM (active)
[1]
  outcome: inactive

## CCCCOC(=O)[C@@H](C)Oc1ccc(Oc2ccc(C(F)(F)F)cn2)cc1
[1]
  outcome: inactive
[7]
  outcome: inactive

## Cc1nn(C)c(Oc2ccccc2)c1C=NOCc1ccc(C(=O)OC(C)(C)C)cc1
[6]
  outcome: inactive

## O=C(O)C1(C(=O)Nc2ccc(Cl)cc2Cl)CC1
[8]
  AC50: 39.2 µM (active)
[4]
  AC50: 3.02 µM (active)

## COC(=O)c1cccc(C)c1S(=O)(=O)NC(=O)Nc1nc(OCC(F)(F)F)nc(N(C)C)n1
Caspase-3 (Homo sapiens)
  outcome: inactive

## N[C@@H](Cc1cc(I)c(Oc2ccc(O)c(I)c2)c(I)c1)C(=O)O
[4]
  AC50: 8.73 µM (active)
[7]
  AC50: 25.9 µM (active)

## OB(O)O
[5]
  outcome: inactive

## CCCCOCCOCCOCc1cc2c(cc1CCC)OCO2
[2]
  outcome: inactive
Rat CYP3A1, gene 25642
  AC50: 5.03 µM (active)
[3]
  AC50: 4.85 µM (active)

## CCCCOC(=O)C(C)Oc1ccc(Oc2ccc(C(F)(F)F)cn2)cc1 (stereo unspecified)
[7]
  AC50: 25 µM (active)

## CC(C)CCCCCCc1ccc(O)cc1
[1]
  outcome: inactive

## C[C@]12CC[C@@H]3c4ccc(O)cc4C[C@@H](CCCCCCCCCS(=O)CCCC(F)(F)C(F)(F)F)[C@H]3[C@@H]1CC[C@@H]2O (stereo partly specified)
[7]
  outcome: inactive

## CSC(=O)c1cccc2nnsc12
Rat CYP3A1, gene 25642
  AC50: 4.28 µM (active)
[3]
  AC50: 1.79 µM (active)

## CC1(C)C(C=C(Cl)Cl)C1C(=O)OCc1cccc(Oc2ccccc2)c1 (stereo unspecified)
[7]
  AC50: 40.2 µM (active)

## S=C(S)NCCNC(=S)S.[Mn+2].[S-]C([S-])=NCCN=C([S-])[S-].[Zn+2]
[6]
  outcome: inactive
Rat CYP3A1, gene 25642
  AC50: 10 µM (active)
[8]
  AC50: 4.22 µM (active) and 4.27 µM (active)
[1]
  AC50: 683 nM (active) and 1.49 µM (active)
Caspase-3 (Homo sapiens)
  outcome: inactive
[7]
  AC50: 9.11 µM (active)
[5]
  AC50: 1.64 µM (active) and 1.94 µM (active)

## CCCCC(CC)CN1C(=O)C2C3C=CC(C3)C2C1=O (stereo unspecified)
Rat CYP3A1, gene 25642
  AC50: 6.63 µM (active)
[3]
  AC50: 6.87 µM (active)
[5]
  outcome: inactive

## CC(C)(c1ccc(O)cc1)c1ccc(O)cc1
[6]
  AC50: 4.5 µM (active) [middle of 4 runs]
Rat CYP3A1, gene 25642
  AC50: 9.88 µM (active)
[3]
  AC50: 8.05 µM (active)

## O=C(c1ccc(O)cc1O)c1ccc(O)cc1O
[7]
  outcome: inactive

## CCCCCCC(C)OC(=O)COc1nc(F)c(Cl)c(N)c1Cl (stereo unspecified)
[7]
  AC50: 3.29 µM (active)

## S=C([S-])NCCNC(=S)[S-].[Mn+2]
[6]
  AC50: 10000 nM (active)
Rat CYP3A1, gene 25642
  AC50: 7.1 µM (active)
[4]
  AC50: 15.1 µM (active)
[1]
  AC50: 1.05 µM (active)
[7]
  AC50: 17.6 µM (active)
[5]
  AC50: 606 nM (active)

## CCOC(=O)NCCOc1ccc(Oc2ccccc2)cc1
Rat CYP3A1, gene 25642
  AC50: 5.62 µM (active)

## CCN(Cc1c(F)cccc1Cl)c1c([N+](=O)[O-])cc(C(F)(F)F)cc1[N+](=O)[O-]
Rat CYP3A1, gene 25642
  AC50: 6.19 µM (active)
[3]
  AC50: 4.04 µM (active)

## CCCCCOC(=O)COc1cc(N2C(=O)C3=C(CCCC3)C2=O)c(F)cc1Cl
[7]
  AC50: 3.5 µM (active)

## CC(C)(C)[C@@H](O)[C@@H](Cc1ccc(Cl)cc1)n1cncn1
[6]
  AC50: 370 nM (active)
Rat CYP3A1, gene 25642
  AC50: 3.44 µM (active)
[3]
  AC50: 4.88 µM (active)

## COC(=O)CSc1cc(N=c2sc(=O)n3n2CCCC3)c(F)cc1Cl
[2]
  outcome: inactive
